# BJeLR lethal = BJeLR cell viability loss | BJeLR (HRASV12) viability, CellTiter-Glo ATP luminescence, 48 h | inhibition, % (concentration not given with the values) | 300,000 compounds, 0.17% hits | AID 1554; in the data active = inhibition above about 50%
# DUSP3 inh = inhibitors of human VHR1 phosphatase (DUSP3); P51452; recombinant VHR phosphatase, pNPP absorbance; inhibition, % at 13.3 µM; 290,000 compounds, 0.52% hits; AID 1654; in the data active = inhibition above about 50%
# PrPC surface inh = reduces human prion protein on the cell surface; 370,000 compounds, 0.43% hits; inhibition, % at 13.8 µM; cell surface PrPC, TR-FRET read-out; P04156; in the data active = inhibition above about 24%; also: 0% = median of the test wells and 100% = reference compound wells
# 3CLpro inhibitor = SARS-CoV 3CLpro protease inhibition | recombinant SARS-CoV 3CLpro, quenched FRET peptide cleavage | inhibition, % at 6 µM | 290,000 compounds, 0.14% hits | AID 1706; in the data active = inhibition above about 12%
# PrPC TRFRET cf = confirmation of inhibitors of cell surface human prion protein. cell surface PrPC level, TR-FRET. 1,500 compounds, 65% hits. inhibition, % at 13.8 µM. shares compounds with PrPC surface inh. AID 743200; in the data active = inhibition above about 25%
# LD9 tox = kills or reduces viability of LD9 cells in PrPc counter-screen; LD9 cells cytotoxicity, luminescence viability; inhibition, % at 13.8 µM; shares compounds with PrPC surface inh; 1,500 compounds, 29% hits; AID 743201; in the data active = inhibition above about 9.5%
# * marks the source's active call; other numbers are inactive results; . = not tested or not shown. Hits are enriched below; roughly 1.1% of the tested compounds scored in any of these assays.
SMILES,BJeLR lethal,DUSP3 inh,PrPC surface inh,3CLpro inhibitor,PrPC TRFRET cf,LD9 tox
CC(C)CC1NC(=O)c2cc3ccccc3cc2-n2c1nc1ccc(Cl)cc1c2=O (stereo unspecified),.,.,7,.,.,.
Cc1cc(C)c2sc(NNC(=O)c3ccc(S(=O)(=O)N4CCc5ccccc5C4)cc3)nc2c1,11,-11,29*,8,30*,12*
Cc1cc2ncc(C(=O)Nc3ccccc3)c(C)n2n1,6,-23,-2,-4,.,.
CC(C)c1nc(SCC(=O)N2CC(=O)Nc3ccccc32)c2ccccc2n1,0,17,80*,0,104*,0
O=C(NC1CCCCN(Cc2cccc(C(F)(F)F)c2)C1=O)c1ccc(F)cc1 (stereo unspecified),.,.,4,.,.,.
O=C1C[C@@H]2c3c(cccc3CN1Cc1ccc(Br)cc1)C[C@@H](O)[C@H]2O,.,.,5,.,.,.
COc1cccc(-c2cnc(C(O)c3ccc(-c4ccccc4)cc3)[nH]2)c1 (stereo unspecified),.,.,7,.,.,.
CCOCCCNC(=O)c1cc2c(s1)-c1ccccc1SC2,5,-32,2,1,.,.
CCOc1cc(C(=O)N/N=C/c2cn(-c3ccccc3)nc2-c2cc3ccccc3o2)cc(OCC)c1OCC,.,.,-2,.,.,.
Cc1onc(-c2c(F)cccc2Cl)c1C(=O)Nc1nnc(C(F)(F)F)s1,8,19,62*,-1,81*,5
COc1cccc2c1C(=O)c1c(O)c3c(c(O)c1C2=O)C[C@@](O)(C(C)=O)C[C@@H]3O[C@H]1C[C@H](N)[C@H](O)[C@H](C)O1,.,1,-17,-11,.,.
CN(CC(=O)Nc1cccc(S(=O)(=O)N2CCOCC2)c1)CC(=O)Nc1ccc(Cl)c(C(F)(F)F)c1,1,.,25*,.,22,3
C#CCn1c(=NC(=O)c2ccc(Br)s2)sc2cccc(OC)c21,-3,28,30*,-3,81*,3
C=C[C@@]1(C)CC(=O)[C@]2(O)[C@@]3(C)[C@@H](O)CCC(C)(C)[C@@H]3[C@H](O)[C@H](OC(C)=O)[C@@]2(C)O1,-10,.,34*,.,26*,-9
COC(=O)C1=CO[C@@H](C)[C@H]2CN3CCc4c([nH]c5ccccc45)[C@@H]3C[C@H]12,.,.,25*,.,16,-2
Cc1cc2c(cc(C(=O)O)n2C)s1,-4,16,-2,0,.,.
Cn1c(=O)n(Cc2ccccc2)c(=O)c2c1nc1n2CCCN1Cc1ccccc1,-5,15,1,-3,.,.
O=C(CCCN1C(=O)c2ccccc2C1=O)NCc1cccnc1,12,18,2,-5,.,.
O=C(Nc1ccc(OC(F)F)cc1)Nc1cccc(C(F)(F)F)c1,6,-15,35*,2,23,22*
CO[C@H]([C@H](C)/C=C/N(C)C=O)[C@@H](C)C(=O)CC[C@H](C)[C@H](O)[C@H](C)[C@H]1OC(=O)/C=C/C(C)=C/C[C@H](O)C[C@@H]2C=CC[C@@H](C[C@H](OC)[C@@H](C)[C@@H](OC)C[C@@H](OC)[C@@H]1C)O2,.,.,48*,.,39*,26*
N#Cc1c(-c2ccco2)nc(SCc2ccc(F)cc2)[nH]c1=O,-1,6,95*,-3,121*,-7
COCCCNc1ccn2nc(-c3ccc(OCc4ccccc4)cc3)cc2n1,.,.,42*,.,30*,2
Cc1cccc(NC(=O)Cn2cc(C(=O)C3CC3)c3ccccc32)c1C,-1,28,31*,-9,23,22*
COC(=O)CSc1nc(-c2ccccc2)nc2ccccc12,-1,0,106*,-3,113*,-7
Cc1cc(O)cc(=O)n1-c1cccc(C(F)(F)F)c1,.,.,-7,.,.,.
SMILES,BJeLR lethal,DUSP3 inh,PrPC surface inh,3CLpro inhibitor,PrPC TRFRET cf,LD9 tox
O=C(CSc1nnc(-c2ccccc2)n1-c1ccccc1)NN=C/C=C\c1ccccc1[N+](=O)[O-],.,.,-6,.,.,.
CS(=O)(=O)N1CCc2cc(C(=O)N3CCN(c4cccc(Cl)c4)CC3)ccc21,-9,18,8,-2,.,.
c1ccc(-c2csc(CN3CCCCC3)n2)cc1,.,.,4,.,.,.
CC(=O)Nc1nonc1NC(C)=O,-4,-6,2,4,.,.
CCN(CC)C(=O)[C@H]1C[C@H](CC(=O)NCCCn2ccnc2)C(=O)N2CCc3c([nH]c4cc(CCC(=O)N(C)C)ccc34)[C@]12C,.,.,-5,.,.,.
COc1ccc(CNC(=O)c2cccc3c(-c4cccc(C(N)=O)c4)coc23)cc1OC,.,.,37*,.,25*,28*

# Compound activity as filed in PubChem.
